Most compounds without a hit are left out; they make up all but 1.4% or so of the library.
AMA1-RON2 inh: AMA1-RON2 (P. falciparum) interaction inhibition; AID 720542; Potency, µM (doses to about 58.2 µM), for the others: at the top dose activity change, negative = inhibition, hits mostly inhibitors; hit rate 0.2% among 360,000; AlphaScreen AMA1-biotinylated RON2 peptide binding;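 note: 0% = vehicle wells and -100% = peptide control; nearly all actives have a fitted effect of over 45% in size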
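AMA1 (3D7) with his tag at 25 nM final met compounds first, then biotinylated RON2 peptide at 25 nM; detection used donor plus acceptor beads, 10 µg/mL apiece, read by AlphaScreen after 30 min at room temperature.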
AmpC no deterg: inhibitors of E. coli AmpC beta-lactamase without detergent; AmpC nitrocefin hydrolysis, absorbance 480 nm, 0.0001% Triton; Potency, µM (top dose mostly 57.1 µM), for the others: at the highest dose activity change, negative = inhibition, hits mostly inhibitors; hit rate 0.52% among 330,000;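 note: plate controls were no compound for no effect and no enzyme for full effect; nearly all actives have a fitted effect of over 20% in size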
Target sequence (P00811 whole entry, looked up): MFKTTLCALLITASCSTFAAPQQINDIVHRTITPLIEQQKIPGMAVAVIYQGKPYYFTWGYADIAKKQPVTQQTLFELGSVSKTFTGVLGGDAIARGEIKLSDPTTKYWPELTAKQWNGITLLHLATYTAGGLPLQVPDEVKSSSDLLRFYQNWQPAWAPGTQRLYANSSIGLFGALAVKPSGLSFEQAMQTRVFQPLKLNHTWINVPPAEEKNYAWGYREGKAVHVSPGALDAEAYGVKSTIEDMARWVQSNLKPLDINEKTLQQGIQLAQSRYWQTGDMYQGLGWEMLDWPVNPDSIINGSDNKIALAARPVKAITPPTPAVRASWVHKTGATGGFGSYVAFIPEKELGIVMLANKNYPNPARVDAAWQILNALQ
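AmpC (5.3 nM in the dispensed reagent) in 20 mM phosphate pH 7.0 with 0.01% (detergent screen) or 0.0001% Triton X-100 was preincubated with compounds for 15 min at room temperature. Nitrocefin was then added from an 800 uM solution, and hydrolysis was followed at 480 nm.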
AmpC detergent: blocks E. coli AmpC beta-lactamase in detergent assay; P00811; AmpC hydrolysis of nitrocefin, absorbance 480 nm, 0.01% Triton; Potency, µM (series often up to 114 µM), for inactives: at the highest dose activity change, negative = inhibition, hits mostly inhibitors; hit rate 0.041% among 370,000;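 note: 0% = no-compound wells and -100% = no-enzyme wells; nearly all actives have a fitted effect of over 25% in size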
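20 mM phosphate pH 7.0 + 0.01% (detergent screen) or 0.0001% Triton X-100; 5.3 nM AmpC reagent; cpd preinc 15 min RT; nitrocefin (800 uM stock) to start; A480 q20 s × 4 min; Activity was normalised to no-enzyme and no-compound control wells.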
Vaccinia Venus: inhibitors of vaccinia virus (Venus reporter); Vaccinia virus Venus reporter expression, fluorescence; hit rate 0.46% among 330,000; Potency, µM (doses to about 36.5 µM), without a hit: at the top dose activity change, negative = inhibition, most hits filed as inhibitors; calls by dose curve; tested in A549 cells; note: % is set by controls: 0 for no effect and ±100 for the full control effect; nearly all actives have a fitted effect of over 30% in size
VACV mCherry inh: vaccinia inhibition (mCherry reporter). Vaccinia virus mCherry reporter infection, fluorescence. hit rate 0.63% among 310,000. Potency, µM (titrated, usually from 36.5 µM), for the others: top-dose activity change, negative = inhibition, hits mostly inhibitors; calls by dose curve; tested in A549 cells; note: % is set by controls: 0 for no effect and ±100 for the full control effect; nearly all actives have a fitted effect of over 35% in size
SARS PLpro yeast: inhibitors of SARS-CoV papain-like protease in yeast | S. cerevisiae expressing SARS-CoV PLpro, growth rescue | Potency, µM (series often up to 32.9 µM), for inactives: at the top dose activity, positive = growth rescue, most hits filed as activators | hit rate 0.19% among 330,000 | AID 485353; calls by dose curve; note: 0% is about no effect; nearly all actives have a fitted effect of over 55% in size
Active calls of the source: *; ! = not active in a repeat; [ ] = another dose, or the depositor's remark. Unless noted, calls come from the whole dose curve; as a rule, active = well fitted curve in the direction sought with a large enough effect; inconclusive = small, poorly fitted or top-dose-only effect, or another doubt; inactive = no such curve, though single readings can be large; an effect the other way counts as inactive or inconclusive. Potency is the fitted concentration of half-maximal effect.

What do the screens show for `O=C(COc1ccccc1C(=O)Nc1ccccc1F)Nc1ccc(Br)cc1`?
Vaccinia Venus: -14.8%; VACV mCherry inh: -20.8%

What do the screens show for `Cc1ccc(CN2CCN(/N=C\c3cccc([N+](=O)[O-])c3)CC2)cc1`?
AMA1-RON2 inh: 14.1µM*; AmpC no deterg: 12.1%; AmpC detergent: -2.8%; Vaccinia Venus: -10.7%; VACV mCherry inh: -19.1%; SARS PLpro yeast: -0.5%

How did CCn1c2ccccc2c2cc(NC(=O)COc3ccccc3)ccc21 do in these assays?
AMA1-RON2 inh: -4.1%; AmpC no deterg: 25.1µM*; AmpC detergent: -7.1%; Vaccinia Venus: inconclusive; VACV mCherry inh: -25.9%; SARS PLpro yeast: 3.4%

Results for CC1OC(OC2C(O)CC(OC3C(O)CC(OC4CCC5(C)C(CCC6C5CCC5(C)C(C7=CC(=O)OC7)C(O)CC65O)C4)OC3C)OC2C)CC(O)C1O (stereo not drawn) ?
AMA1-RON2 inh: 2.4%; Vaccinia Venus: 0.316µM*

How did Cc1cccc(NC(=O)C(NS(=O)(=O)c2ccc3c(c2)CCC(=O)N3)c2ccccc2)n1 (stereo not drawn) do in these assays?
AMA1-RON2 inh: 13.9%; AmpC no deterg: 25.1µM*; AmpC detergent: -6.4%; SARS PLpro yeast: 0.3%

Results for CCN(CC)C(=O)CSc1nnc(-c2cc(-c3ccc(Cl)cc3)nc3ccccc23)o1 ?
AMA1-RON2 inh: 18.9%; AmpC no deterg: -24.7%; AmpC detergent: 2.8%; Vaccinia Venus: -9.3%; VACV mCherry inh: -2.5%; SARS PLpro yeast: -8.2%

How did O=C(CSc1nc(O)cc(=O)n1-c1ccccc1)Nc1ccccn1 do in these assays?
AMA1-RON2 inh: -12.4%; AmpC no deterg: 11.2µM*; AmpC detergent: 0.6%; Vaccinia Venus: 2.5%; VACV mCherry inh: inactive; SARS PLpro yeast: 0.7%

How did O=c1cc(-c2ccc(O)cc2)oc2c(-c3c(O)cc(O)c4c(=O)cc(-c5ccc(O)cc5)oc34)c(O)cc(O)c12 do in these assays?
AMA1-RON2 inh: -10.5%; AmpC no deterg: -41.1%; Vaccinia Venus: -4.7%; VACV mCherry inh: 2.9%; SARS PLpro yeast: 6.3%

How did CCCCNC(=O)[C@@H]1CC=C[C@@H]2CCN(C3CCCCC3)C(=O)[C@@H]21 do in these assays?
Vaccinia Venus: -1.7%; VACV mCherry inh: inactive

How did O=C(CNC(=O)C1CCCCC1)OCC(=O)c1ccc2c(c1)CCC2 do in these assays?
Vaccinia Venus: -10.9%; VACV mCherry inh: 31.4%

How did COc1ccc(-c2cc(NC=O)c3ncc(-c4cccc(C(C)=O)c4)n3c2)cc1 do in these assays?
AMA1-RON2 inh: 28.8%; Vaccinia Venus: inconclusive; VACV mCherry inh: 12.6µM*

Results for NS(=O)(=O)c1ccc(NC(=O)COc2cccc3ccccc23)cc1 ?
AMA1-RON2 inh: -1.4%; AmpC no deterg: 12.6µM*; AmpC detergent: 0.5%; Vaccinia Venus: -15.5%; VACV mCherry inh: inactive; SARS PLpro yeast: 0.9%

Results for O=C(/C=C\c1ccco1)c1ccc(NC(=O)c2ccco2)cc1 ?
AMA1-RON2 inh: -1.9%; AmpC no deterg: 6.31µM*; AmpC detergent: 1.9%; Vaccinia Venus: -20.2%; VACV mCherry inh: -2.0%; SARS PLpro yeast: -2.6%

Results for COC(=O)c1c(NC(=O)CN2C(=O)NC3(CCC(C(C)(C)C)CC3)C2=O)sc2c1CCCCC2 (stereo not drawn) ?
AMA1-RON2 inh: -0.2%; AmpC no deterg: -34.6%; AmpC detergent: 2.3%; Vaccinia Venus: -0.2%; VACV mCherry inh: inactive; SARS PLpro yeast: -12.4%

Results for O=S(=O)(NCc1nnc2n1CCN(Cc1ccccc1Cl)CC2)c1ccccc1 ?
Vaccinia Venus: -9.7%; VACV mCherry inh: inactive

Results for COc1ccc(CCn2c(SCC(=O)Nc3cc(C)on3)nc3ccccc3c2=O)cc1OC ?
AMA1-RON2 inh: 10.6%; AmpC no deterg: -25.7%; AmpC detergent: 1.7%; Vaccinia Venus: -10.5%; VACV mCherry inh: -14.4%; SARS PLpro yeast: -0.4%

How did O=C(NCc1cc(C(F)(F)F)ccc1Cl)c1cccc2c1C(=O)c1ccc(N3CCOCC3)cc1S2(=O)=O do in these assays?
AMA1-RON2 inh: 3.7%; AmpC no deterg: -17.4%; Vaccinia Venus: 10µM*; VACV mCherry inh: -28.1%; SARS PLpro yeast: -3.2%

How did CCC1=NN2C(=N)/C(=C/c3ccc(OS(=O)(=O)c4ccccc4)cc3)C(=O)N=C2S1 do in these assays?
AMA1-RON2 inh: 123.0%; AmpC no deterg: 28.2µM*; AmpC detergent: -8.8%; SARS PLpro yeast: -4.1%

How did COC(=O)C1C(=O)c2c([nH]c(C(=O)OC3CCCC3C)c2C)CC1C (stereo not drawn) do in these assays?
AMA1-RON2 inh: -6.3%; AmpC no deterg: 7.08µM*; AmpC detergent: inconclusive; Vaccinia Venus: -5.7%; VACV mCherry inh: -17.7%; SARS PLpro yeast: 3.7%

How did Cc1cc(C(=O)NCc2nc(-c3cccc(NC(=O)c4cc(C)oc4C)c3)oc2C)nc(C)n1 do in these assays?
Vaccinia Venus: 2.8%; VACV mCherry inh: -15.6%

How did O=C1C(SCCO)=C(SCCO)C(=O)c2ccccc21 do in these assays?
AMA1-RON2 inh: -18.4%; AmpC no deterg: -26.1%; AmpC detergent: inconclusive; Vaccinia Venus: inconclusive; VACV mCherry inh: 10µM*!

Results for Cc1ccc(-c2csc(N3CCN(CCCn4c(-c5ccncc5)nc5ccccc54)CC3)n2)cc1 ?
AMA1-RON2 inh: -18.2%; AmpC no deterg: 143.8%; AmpC detergent: 5.8%; Vaccinia Venus: inconclusive; VACV mCherry inh: 10µM*; SARS PLpro yeast: -6.9%

What do the screens show for `Oc1ccccc1C=NNC(=S)Nc1ccc(F)cc1`?
AMA1-RON2 inh: -60.0%; Vaccinia Venus: inconclusive; VACV mCherry inh: 5.62µM*

Results for CCOc1cc(/C=C2/NC(=O)N(Cc3ccccc3F)C2=O)ccc1O ?
AMA1-RON2 inh: -0.4%; AmpC no deterg: -52.3%; AmpC detergent: -5.5%; Vaccinia Venus: -27.8%; SARS PLpro yeast: 4.6%

What do the screens show for `COCC1CCCN(Cc2ccc3c(c2)CN(C(=O)c2cc(-c4ccccc4)n[nH]2)CCO3)C1` (stereo not drawn)?
Vaccinia Venus: -17.2%; VACV mCherry inh: -7.6%

Results for Cc1cc2nc(-c3ccco3)cc(C(F)(F)F)n2n1 ?
AMA1-RON2 inh: -1.1%; AmpC no deterg: 10µM*; AmpC detergent: 15.3%; Vaccinia Venus: -5.8%; VACV mCherry inh: inactive; SARS PLpro yeast: -5.5%

How did Cc1cccc(N=C2NC(=O)/C(=C/c3cccs3)S2)c1 do in these assays?
AMA1-RON2 inh: 2.4%; AmpC no deterg: -17.6%; AmpC detergent: -4.5%; Vaccinia Venus: -9.8%; VACV mCherry inh: -21.6%; SARS PLpro yeast: -6.4%

How did CN1OC[C@@H]2CN(Cc3ccc4c(c3)OCO4)[C@H](c3ccc(N4CCCCC4)cc3)C[C@@H]21 do in these assays?
AMA1-RON2 inh: 14.1µM*; Vaccinia Venus: 5.6%; VACV mCherry inh: inactive

Screens from PubChem BioAssay.
